Structures are written as SMILES. Where “and” joins values, the source holds several entries; their conditions need not be identical. Equal entries are not always repeated. Records with an inconclusive call do not appear. Where a structure was tested more than once in an assay, its records may differ in their call. Calls of active or inactive are those of the source. Rule for the calls: active = hit-call score of the fitted dose curve at least 0.9, where 1 is the maximum; inconclusive = response in the unintended direction; inactive = score below 0.9.

The experiment deals with Cellular tumor antigen p53 (Homo sapiens) (UniProt P04637). Briefly: TOX21_p53_BLA_p2_ratio: Tox21 HCT-116 p53 Agonism Beta-lactamase Assay, Ratio, Phase 2 (AID 2283592). The source says: TOX21_p53_BLA_p2 is a cell-based, single-readout assay that uses HCT116, a human intestinal cell line, […] in a 1536-well plate.TOX21_p53_BLA_p2_ratio is an assay readout measuring reporter gene via receptor activity and designed using inducible reporter (beta lactamase induction) detected with GAL4 b-lactamase reporter gene. The signal is derived from the ratio of cleaved (ch2) to uncleaved (ch1) reporter gene substrate used as the measure of target activity.Data from the assay component TOX21_p53_BLA_p2_ratio was analyzed into 1 assay endpoint. This assay endpoint, TOX21_p53_BLA_p2_ratio, was analyzed in the positive analysis fitting direction relative to DMSO as the negative control and baseline of activity. Using a type of inducible reporter, gain-of-signal activity can be used to understand changes in the reporter gene as they relate to the gene TP53. Furthermore, this assay endpoint can be referred to as a primary readout, because this assay has produced multiple assay endpoints and this ratio serves a reporter gene function to understand target activity. To generalize the intended target to other relatable targets, this assay endpoint is annotated to the DNA binding intended target family, where the subfamily is tumor suppressor.
Sequence of Cellular tumor antigen p53 (Homo sapiens) (P04637 whole entry, looked up, the tested form may be a part): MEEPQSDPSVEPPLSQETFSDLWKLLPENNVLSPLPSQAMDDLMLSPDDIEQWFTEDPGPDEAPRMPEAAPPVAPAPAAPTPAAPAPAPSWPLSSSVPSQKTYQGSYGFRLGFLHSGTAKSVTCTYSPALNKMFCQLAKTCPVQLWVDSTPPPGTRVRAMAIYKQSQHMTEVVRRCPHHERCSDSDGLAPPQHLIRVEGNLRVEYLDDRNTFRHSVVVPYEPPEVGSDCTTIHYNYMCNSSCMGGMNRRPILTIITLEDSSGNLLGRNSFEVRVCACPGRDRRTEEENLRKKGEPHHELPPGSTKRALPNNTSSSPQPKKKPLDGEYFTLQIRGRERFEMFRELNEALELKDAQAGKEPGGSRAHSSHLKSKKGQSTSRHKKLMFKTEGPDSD
Thawing Method: Place 14 mL of pre-warmed thaw medium into a 15 mL of conical tub. Remove the vial of cells to be thawed from liquid nitrogen and thaw rapidly by placing at 37C in a water bath with gentle agitation for 1-2 minutes. Decontaminate the vial by wiping with 70% ethanol before opening in a biological safety cabinet. Transfer the vial contents drop-wise into 14 mL of thaw medium in a sterile 15-mL conical tub. Centrifuge cells at 900 rpm for 4 minutes and resuspend in thaw medium. Transfer contents to the T75 tissue culture flask containing Thaw Medium and place flask in a humidified 37C/5% CO2 incubator. Switch to growth medium at first passage.Propagation Method: Aspirate medium, rinse once in DPBS, add 0.25% Trypsin/EDTA and swirl to coat the cell evenly. Add an equal volume of Growth Medium to inactivate Trypsin after 2-3 minutes incubation at 37C. Centrifuge cells at 900 rpm for 4 minutes and resuspend in growth medium. Cell should be passage or fed at least twice a week.Assay Protocol: Harvest cells from culture in growth medium and resuspend in assay medium. 2.2 Dispense 4000 cells/5 uL/well into 1536-well black/clear bottom plates using a Multidrop dispenser. After the cells were incubated at 37C for 5 hours, 23 nL of compounds dissolved in DMSO were transferred to the assay plate by a PinTool resulting in a 217-fold dilution. Incubate the plates for 16 hours at 37C, 5% CO2. Add 1 uL of 6X LiveBLAzer FRET B/G (CCF4-AM) Substrate Mixture to each well using a BioRAPTR dispenser and incubate the plates at room temperature for 2 hours. Measure fluorescence intensity at 460 and 530 nm emission and 405 nm excitation by an Envision detector. Data is expressed as the ratio of 460nm/530nm emissions. Add 4 uL of Cell-titer Glo to each well using BioRAPTR and incubate the plates at room temperature for 2 hours. Measure fluorescence intensity by a VewLux plate reader.
Turning to `c1ccc2occc2c1`, the outcome was inactive.
As to `CC1=C(C)S(=O)(=O)CCS1(=O)=O`, the outcome was inactive.
With `O=C(O)CN(CC(=O)O)CC(=O)O`, the outcome was inactive.
As to `O=C1c2c(O)cccc2Cc2cccc(O)c21`, the outcome was inactive.
Same read-out and setting: next, `CCCCCCCCCCCCCCOS(=O)(=O)O`: “inactive”.
By AC50 is commonly meant the concentration giving half of the maximal activity seen. Regarding `O=C(O)c1[nH]n(-c2ccc(S(=O)(=O)O)cc2)c(=O)c1N=Nc1ccc(S(=O)(=O)O)cc1`, the AC50 was 0.000189 µM (active) and the result was inactive.
Take `C=CCc1ccc(OC)c(OC)c1`: the outcome was inactive.
Same read-out and setting: next, `COc1ccc(OC(F)(F)F)cc1CN[C@H]1CCCN[C@H]1c1ccccc1`: “inactive”.
Take `CCc1nc(N)nc(N)c1-c1ccc(Cl)cc1`: the result was inactive; the AC50 is 58.9 µM (active) and 27 µM (active).
For the compound `Cc1c(C)c2c(c(C)c1O)CCC(C)(COc1ccc(CC3SC(=O)NC3=O)cc1)O2` (stereo not given), the half-maximal activity concentration (AC50) was 15.4 µM (active) and 28.5 µM (active).
As for `CCc1cc(C2=C(C(=O)O)N(c3ccccc3C(F)(F)F)S(=O)(=O)c3ccccc32)cc2c1OCO2`, the outcome was inactive.
Turning to `CCCCCCC(CCCCCCCCCCC(=O)OCC(COC(C)=O)OC(C)=O)OC(C)=O` (stereo not given), the result was inactive.
Same read-out and setting: then `O=C1O[C@H]([C@H](O)CO)C(O)=C1O`, with “inactive”; and `Cc1cc(Cc2ccc(N)c(C)c2)ccc1N`, with “inactive”.
For `CN(C)CCCN1c2ccccc2Sc2ccc(Cl)cc21`, the result was inactive and the AC50 is 6.66 µM (active).
On to `CC(=O)S[C@H](C(=O)N[C@H]1Cc2ccccc2[C@H]2CCC[C@@H](C(=O)O)N2C1=O)C(C)C`, for which the outcome was inactive.
With `Cc1ccc(C(C)(C)C)c(O)c1`, the outcome was inactive.
Turning to `CN(C)C(=O)NC1(c2ccccc2)CCN(CCC[C@]2(c3ccc(Cl)c(Cl)c3)CCCN(C(=O)c3ccccc3)C2)CC1`, the outcome was inactive.
Consider `CCCCCCCC(=O)OC`, for which the result was inactive.
Take `CN(C)C(=O)NC1(c2ccccc2)CCN(CC[C@@]2(c3ccc(F)c(F)c3)CN(C(=O)c3ccccc3)CCO2)CC1`: the result was inactive.
Turning to `O=C1OC(c2ccc(O)cc2)(c2ccc(O)cc2)c2ccccc21`, the outcome was inactive.
On to `CCCC[C@H]1CN(CC2CCOCC2)C(=O)OC12CCN(C1(C)CCN(C(=O)c3c(C)ncnc3C)CC1)CC2`, for which the outcome was inactive.
On to `Oc1ccc(O)cc1`, for which the half-maximal activity concentration (AC50) was 20.2 µM (active) and the result was inactive.
For `CC(C)(O)c1ccc(CNC(=O)c2cccnc2Oc2ccc(F)cc2)cc1`, the outcome was inactive.
On to `Oc1ccccc1O`, for which the result was inactive.
Still for that read-out and setting: next, `NCCOCCOCCN`: “inactive”; `CCCCC(CC)COC(=O)CCCCCCCC(=O)OCC(CC)CCCC` (stereo not given): “inactive”; `CCOCCOCCO`: “inactive”.
Take `COc1ccc(C(=O)Nc2nc3ccccc3c(NCc3ccccc3)c2C#N)cc1`: the AC50 was 60.1 µM (active).
For the compound `CCCCCCCCCC[N+](C)(C)[O-]`, the outcome was inactive.
In the case of `C=CCCCCCCCCCCCC`, the outcome was inactive.
`CN(C)CCCN(C)CCCN(C)C`: the outcome was inactive.
Regarding `CCCCc1nc2cccnc2n1Cc1ccc(-c2ccccc2-c2nnn[nH]2)cc1`, the result was inactive.
For the compound `CCCCC(CC)CO` (stereo not given), the result was inactive.
For `S=c1[nH]c2ccccc2s1`, the outcome was inactive.
For `COC(=O)CCC(=O)OC`, the outcome was inactive.

Source of the values: PubChem BioAssay (EPA / NIEHS).
